IL1B secr inh: inflammasome signaling inhibition, IL-1 beta readout. THP-1 LPS/ATP IL-1B secretion, AlphaLISA, 16 h; hits give low values. activity change, % at 57.5 µM. 360,000 tested, 4.7% active. AID 743279; in the data active = activity change below about -50%; inconclusive = mostly about -30% to -49%
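THP-1 cells pretreated 1 hr with compounds (up to 57.5 uM final), then stimulated with LPS (250 ng/mL final) plus ATP (1.25 mM final); secreted IL-1B measured by AlphaLISA after 16 hr, decreased signal indicating inhibition.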
TDP1 cell CPT: growth inhibition of DT40 Tdp1-/-;hTDP1 cells with camptothecin (screen for TDP1 inhibitors); chicken DT40 Tdp1-/-;hTDP1 cells + 20 nM CPT, ATP luminescence, 48 h; Potency, µM (top dose mostly 46.2 µM), most hits filed as inhibitors; 420,000 tested, 12% active; AID 686979; also: nearly all actives have a fitted effect of over 55% in size
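Cell growth measured by CellTiter-Glo luminescence after a minimum 48 h, 37 C compound exposure with 20 nM CPT in Tdp1-knockout DT40 cells stably expressing hTDP1, seeded 400/well; qHTS titration format.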
HT1080-NT tox: kills 2HG-producing HT-1080-NT fibrosarcoma cells; HT-1080-NT fibrosarcoma viability, CellTiter-Glo ATP luminescence, 48 h; Potency, µM (titrated, usually from 46.1 µM), most hits filed as cytotoxic; AID 686970; 360,000 tested, 1.6% active;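 also: NT is the 2HG producing partner of a matched IDH1 knockdown line; nearly all actives have a fitted effect of over 55% in size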
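Read-out is CellTiter-Glo luminescence after 10 minutes at room temperature, following 48 hours' compound treatment of HT-1080-NT cells (750 cells/well, RPMI, 5% FBS, 37 degrees C).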
HT1080 IDH1KD tx: kills HT-1080 cells with IDH1 knockdown; HT-1080 IDH1 knockdown viability, ATP luminescence, 48 h; Potency, µM (doses to about 46.1 µM), hits mostly cytotoxic; 360,000 tested, 2% active
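In this qHTS, HT-1080 cells depleted of IDH1 are exposed for 48 h at 37 °C to compound titrations. Toxicity is scored from CellTiter-Glo luminescence, with DMSO as full viability and medium alone as none.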
uPA generation: cell surface uPA generation inhibition. 330,000 tested, 0.31% active. Potency, µM (doses to about 38.3 µM), actives largely listed as inhibitors. cell surface uPA generation assay, qHTS. AID 540303; active = well fitted inhibition curve with a large enough effect; inconclusive = small, poorly fitted or top-dose-only effect; inactive = no such curve, though single readings can be large or run the other way; tested in mouse RAW 264.7 cells; also: nearly all actives have a fitted effect of over 55% in size
TDP1 cell noCPT: qHTS for Inhibitors of human tyrosyl-DNA phosphodiesterase 1 (TDP1): qHTS in cells in absence of CPT; DT40 Tdp1-/- hTDP1 cells, no CPT, ATP luminescence, 48 h; Potency, µM (top dose mostly 46.2 µM), most hits filed as inhibitors; 420,000 tested, 15% active; AID 686978, 2013; also: nearly all actives have a fitted effect of over 55% in size
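DT40 Tdp1-/-;hTDP1 cells, no CPT (DMSO vehicle only), 400 cells/well; compounds pin-transferred; ≥48 hr, 37 °C; CellTiter-Glo 30 min RT dark, luminescence read.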
Of the large screens only hits and unclear results are named; the others gave an inactive call. Only some compounds are listed: those with a hit (about 19% of all), similar ones and a draw of the others. Unless noted, calls follow the shape of the dose curve; as a rule, active = well fitted curve in the direction sought with a large enough effect; inconclusive = small, poorly fitted or top-dose-only effect, or another doubt; inactive = no such curve, though single readings can be large; an effect the other way counts as inactive or inconclusive.

CC(=O)N1CCC2(CCCN(Cc3cc(C(F)(F)F)cc(C(F)(F)F)c3)C2)CC1	TDP1 cell noCPT inconclusive (no result: IL1B secr inh, HT1080-NT tox, HT1080 IDH1KD tx, uPA generation)
Cc1c(C(C)(C)O)[nH]c2cc(C(F)(F)F)ccc12	TDP1 cell CPT inconclusive, TDP1 cell noCPT 13µM
C[C@@H]1C[C@@H](CC(=O)NCC2Cc3cccc(-c4ccncc4)c3O2)NC(=S)N1 (some centres not stated)	none (no result: IL1B secr inh, HT1080-NT tox, HT1080 IDH1KD tx, uPA generation)
Nc1cc(C(=O)N2CCN(c3ccc([N+](=O)[O-])cc3)CC2)ccc1N1CC2CC(C1)c1cccc(=O)n1C2 (configuration not stated)	none
O=C(NCc1nnc2c(C(F)(F)F)cc(Cl)cn12)C1CCCC1	TDP1 cell CPT inconclusive
Cc1nccn1CCCNC(=O)C1CCC(=O)N(Cc2ccccc2F)C1 (configuration not stated)	none
O=C(CSc1nc(=O)[nH]c2c1CCC2)NCc1ccc(Cl)cc1	none (no result: IL1B secr inh, HT1080-NT tox, HT1080 IDH1KD tx, uPA generation)
Oc1c(C(c2ccccc2F)N2CCN(c3ccccc3F)CC2)sc2nc(-c3ccco3)nn12 (configuration not stated)	none (no result: IL1B secr inh, HT1080-NT tox, HT1080 IDH1KD tx, uPA generation)
Cc1ccc2cc(CN(CCc3ccccc3)C(=S)NCCCN(C)C)c(=O)[nH]c2c1	IL1B secr inh inconclusive, TDP1 cell CPT inconclusive, HT1080-NT tox 26µM, HT1080 IDH1KD tx inconclusive, TDP1 cell noCPT 26µM
COc1cccc(-c2ccc(NC(=O)C3CCCN(Cc4cnn(C)c4C)C3)cc2)c1 (configuration not stated)	TDP1 cell CPT inconclusive, HT1080-NT tox inconclusive, HT1080 IDH1KD tx inconclusive, uPA generation inconclusive, TDP1 cell noCPT inconclusive
O=[N+]([O-])c1cc(C(F)(F)F)cc([N+](=O)[O-])c1NCCNC(=S)Nc1cccc(F)c1	IL1B secr inh -53, TDP1 cell CPT inconclusive, uPA generation inconclusive, TDP1 cell noCPT 26µM
CCCCC(=O)OC1=C(C(=O)c2ccccc2)N(C)S(=O)(=O)c2ccccc21	TDP1 cell CPT inconclusive, TDP1 cell noCPT 23.1µM (no result: IL1B secr inh, HT1080-NT tox, HT1080 IDH1KD tx, uPA generation)
CCc1nc2c(OCC3CCCCC3)cccn2c1N(C)C(=O)c1ccc(C)cc1	TDP1 cell CPT 21µM, HT1080-NT tox inconclusive, HT1080 IDH1KD tx inconclusive, TDP1 cell noCPT 15µM (no result: uPA generation)
CC(C)c1ccc(NC(=O)C2(C)Cc3c(-c4ccc(N(C)C)cc4)ccnc3O2)cc1 (configuration not stated)	TDP1 cell CPT inconclusive, TDP1 cell noCPT 16µM (no result: uPA generation)
Cc1cccc(N2CCN(C(=O)c3nn(C)c4c3CS(=O)(=O)c3ccccc3-4)CC2)c1C	TDP1 cell CPT 13µM, TDP1 cell noCPT 16.4µM
COc1cc(O)c(C(CCN2CCCCC2)c2ccc3c(c2)OCO3)c(OC)c1 (configuration not stated)	IL1B secr inh -81, TDP1 cell CPT inconclusive, uPA generation inconclusive, TDP1 cell noCPT inconclusive
COc1ccc(N(CC(=O)NCCSCc2cccc(Cl)c2)S(C)(=O)=O)cc1Cl	IL1B secr inh inconclusive
Cc1ccccc1NC(=O)Nc1nc(C(N)C2CCCCC2)cs1 (configuration not stated)	IL1B secr inh -54.4, TDP1 cell CPT 23.1µM, HT1080-NT tox inconclusive, HT1080 IDH1KD tx inconclusive, TDP1 cell noCPT inconclusive (no result: uPA generation)
C[C@H]1CN([C@@H](C)CO)C(=O)Cc2cc(NC(=O)CCN3CCOCC3)ccc2O[C@@H]1CN(C)Cc1ccc(Oc2ccccc2)cc1	TDP1 cell CPT 23µM, TDP1 cell noCPT 23µM
CN(c1ccccc1)S(=O)(=O)c1ccc(C(=O)NCc2ccccn2)cc1	TDP1 cell CPT inconclusive, TDP1 cell noCPT inconclusive
Cc1ccc(S(=O)(=O)N2CCCC(c3nc4c(nnn4Cc4ccc5c(c4)OCCO5)c(=O)[nH]3)C2)cc1 (configuration not stated)	IL1B secr inh inconclusive, TDP1 cell CPT inconclusive, TDP1 cell noCPT inconclusive
O=C1CCCN2N=C(SCC(=O)Nc3cccc(F)c3)SC2=N1	TDP1 cell CPT 21µM, HT1080-NT tox inconclusive, TDP1 cell noCPT 13µM

From PubChem
